# GLS inhibitor – qHTS for Inhibitors of Glutaminase (GLS). GLS enzymatic activity, qHTS titration. AID 624170, 2012. 410,000 compounds, 0.21% hits. Potency, µM (doses to about 45.5 µM), for inactives: at the top dose activity change, negative = inhibition, hits mostly inhibitors. Glutaminase kidney isoform, mitochondrial (Homo sapiens), O94925; further: potency means the concentration at half of the fitted maximal effect; on the % scale 0 is the no-effect control and ±100 the full control effect
#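 Assay buffer: 45 mM KH2PO4 pH 8.2, 0.02% Tween-20. hKGA acts on L-glutamine (1 mM solution added); product glutamate is reported by an oxidase/peroxidase Amplex Red coupling, with fluorescence taken at baseline and 30 min.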
# PI4K2A block – qHTS for small molecular inhibitors of PI4K2A; AID 1346378, 2018; 420,000 compounds, 0.13% hits; Phosphatidylinositol 4-kinase type 2-alpha (Homo sapiens), Q9BTU6; purified PI4K2A, ADP-Glo luminescence, 1 h; active compounds read low; activity change, negative = inhibition, % at 76.9 µM; in the data active means activity change below about -50%; inconclusive means mostly about -30% to -49%;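 further: -100% = wells without enzyme as full effect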
#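 PI4K2A activity was measured by ADP-Glo luminescence: enzyme (4 ug/mL stock) and phosphatidylinositol (1.2 mM stock) in Tris pH 7.5/MgCl2/EGTA/Triton X-100 buffer were reacted with ATP (300 microM stock) for one hour at ambient temperature.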
# PLK1 PBD block – qHTS for Inhibitors of PLK1-PDB (polo-like kinase 1 - polo-box domain): Primary Screen; Serine/threonine-protein kinase PLK1 (Homo sapiens), P53350; Plk1 PBD binding of FITC phosphopeptide, fluorescence polarization; Potency, µM, for inactives: max response, negative = inhibition, hits mostly inhibitors; 360,000 compounds, 2.8% hits; AID 720504, 2013; further: potency means the concentration at half of the fitted maximal effect; series mostly up to about 57 µM; on the % scale 0 is the no-effect control and ±100 the full control effect; nearly all actives have a fitted effect of over 65% in size
# GCN5L2 inh – qHTS Assay for Inhibitors of GCN5L2. Potency, µM (doses to about 58.9 µM), for inactives: at the top dose activity change, negative = inhibition, actives largely listed as inhibitors. GCN5L2 HAT assay, ThioGlo1 CoA-SH fluorescence. 390,000 compounds, 0.21% hits. Histone acetyltransferase KAT2A (Homo sapiens), Q92830; further: potency means the concentration at half of the fitted maximal effect; on the % scale 0 is the no-effect control and ±100 the full control effect
#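 qHTS, 1536-well. 20nM enzyme, pH 7.5 HEPES/EDTA/Tween-20 buffer; 15 min compound preinc., RT. Start: 75uM H3(1-25), 70uM AcCoA, 50uM ThioGlo1. Read Ex340/Em540 at t=0 (autofluorescence flag) and t=20 min.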
# VDR inh – Inhibitors of the vitamin D receptor (VDR): qHTS | Vitamin D3 receptor (Homo sapiens), P11473 | VDR-SRC2-3 peptide fluorescence polarization, 2 h | Potency, µM, without a hit: max response, negative = inhibition, hits mostly inhibitors | 400,000 compounds, 0.93% hits; further: potency means the concentration at half of the fitted maximal effect; on the % scale 0 is the no-effect control and ±100 the full control effect
# Target sequence (P11473 whole entry, looked up): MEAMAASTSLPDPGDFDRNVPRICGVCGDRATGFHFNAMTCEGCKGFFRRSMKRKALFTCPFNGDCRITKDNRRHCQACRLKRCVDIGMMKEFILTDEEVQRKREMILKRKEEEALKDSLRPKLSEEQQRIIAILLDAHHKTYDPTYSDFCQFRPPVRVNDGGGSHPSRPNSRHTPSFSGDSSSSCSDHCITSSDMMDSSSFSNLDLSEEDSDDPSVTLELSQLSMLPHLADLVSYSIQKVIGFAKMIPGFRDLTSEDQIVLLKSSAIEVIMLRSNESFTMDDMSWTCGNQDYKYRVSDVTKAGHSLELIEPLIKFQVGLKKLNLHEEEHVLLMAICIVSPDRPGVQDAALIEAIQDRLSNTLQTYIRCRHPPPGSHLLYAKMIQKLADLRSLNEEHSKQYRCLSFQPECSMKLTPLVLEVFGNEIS
#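 Fluorescence polarization assay measuring small-molecule disruption of VDR binding to the coregulator peptide SRC2-3. Compounds were pin-transferred (23 nl) into the reagent mix and incubated 2 h at room temperature before reading.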
# USP1-UAF1 confirm – Inhibitors of USP1/UAF1: Hit Validation in Primary Assay. Potency, µM (doses to about 114 µM), inactives show at the top dose activity change, negative = inhibition, actives largely listed as inhibitors. AID 540327, 2011. 50 compounds, 50% hits. shares compounds with VDR inh. Ub-Rhodamine cleavage, fluorescence kinetic read
# VDR inh confirm – qHTS for Inhibitors of the vitamin D receptor (VDR): Hit Validation in Primary Screen; shares compounds with VDR inh; VDR-coactivator inhibition assay, qHTS confirmation; Potency, µM, usual class: inhibitors; 840 compounds, 89% hits; AID 602199, 2012; further: potency means the concentration at half of the fitted maximal effect
# VDR FP fluor – qHTS for Inhibitors of the vitamin D receptor (VDR): Hit Validation using a Fluorescein Assay; VDR-coactivator binding, fluorescein fluorescence polarization; Potency, µM (series often up to 57.1 µM), without a hit: at the highest dose activity change, negative = inhibition, actives largely listed as inhibitors; shares compounds with VDR inh; AID 602200, 2012; 840 compounds, 48% hits; further: potency means the concentration at half of the fitted maximal effect
# VDR bla – qHTS for Inhibitors of the vitamin D receptor (VDR): Hit Validation using a Beta-Lactamase Assay; shares compounds with VDR inh; VDR beta-lactamase reporter cells, FRET ratio; cells co-treated with VDR agonist LG190178; Potency, µM (series often up to 46.1 µM), without a hit: at the highest dose activity change, negative = inhibition, usual class: inhibitors; 840 compounds, 23% hits; AID 602202, 2012; further: potency means the concentration at half of the fitted maximal effect; on the % scale 0 is the no-effect control and ±100 the full control effect
# VDR cytotox – qHTS for Inhibitors of the vitamin D receptor (VDR): Hit Validation using a Cytotoxicity Assay; shares compounds with VDR inh; cytotoxicity counter-screen, cell viability, qHTS; Potency, µM (titrated, usually from 48.3 µM), for inactives: at the top dose activity change, negative = cytotoxicity, hits mostly cytotoxic; 840 compounds, 18% hits; AID 602204, 2012;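 further: potency means the concentration at half of the fitted maximal effect; plate controls were DMSO for no effect and high-concentration cycloheximide for full effect; nearly all actives have a fitted effect of over 75% in size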
# * = called active by the depositor; u = inconclusive; x = no result shown; ! = not active in a repeat. Shown are actives, neighbours in structure and some others; about 3.1% of the full set was active somewhere. Unless noted, the call rests on the fitted dose curve; in most records, active means well fitted curve in the direction sought with a large enough effect; inconclusive means small, poorly fitted or top-dose-only effect, or another doubt; inactive means no such curve, though single readings can be large; an effect the other way counts as inactive or inconclusive.
SMILES,GLS inhibitor,PI4K2A block,PLK1 PBD block,GCN5L2 inh,VDR inh,VDR inh confirm,VDR FP fluor,VDR bla,VDR cytotox,others
CCn1nc(-c2ccccc2)c2nc3ccccc3nc21,7%,-13,u,-19%,7%,x,x,x,x,
Cc1cc(-n2c(=O)[nH]c(=O)n(C)c2=O)ccc1Oc1ccc(S(=O)(=O)C(F)(F)F)cc1,1%,x,x,x,x,x,x,x,x,
Cc1ccc(C(=O)c2c(C)oc3c2C(=O)C(=O)c2ccccc2-3)cc1,0%,-63*,u,-5%,3.5µM*,1.5*,4µM*,u,5.6µM*,
CCOC(=O)c1nn(-c2ccc(F)cc2)c(=O)c2c(N)scc12,-4%,-10,u,0%,7.9µM*,27*,u,40%,34%,
COc1ccc(C(=O)/C=C/c2ccccc2F)c(OC(=O)c2ccc([N+](=O)[O-])cc2)c1,-9%,40,-2%,-3%,u,u,6.3µM*,u,-23%,
CCC1CCc2nc3sc(C(=O)Nc4ccc(C)cc4C)c(N)c3cc2C1 (centres undefined),-12%,2,x,-4%,29%,x,x,x,x,
NCCCC[C@H](NC(=O)[C@@H]1CCCN1C(=O)[C@H](CO)NC(=O)[C@H](CC(=O)O)NC(=O)CNC(=O)[C@H](CCCN=C(N)N)NC(=O)CN)C(=O)O,x,x,x,45%,17%,x,x,x,x,
CCCCC1C(=O)N(c2ccccc2)N(c2ccc(O)cc2)C1=O (centres undefined),-18%,0,24µM*,-1%,11µM*!,u,14µM*,6.5µM*,21µM*,
COc1ccc(Cl)cc1NC(=O)CCS(=O)(=O)c1nc(-c2cccs2)cc(C(F)(F)F)n1,7%,6,x,-6%,20µM*,5*,3.5µM*,18µM*,u,
Cc1ccc(/C=C/C(=O)c2nc3ccccc3[nH]2)cc1,0%,-6,-2%,-5%,u,u,u,u,-14%,
C=CCOC(=O)N[C@@H](c1ccccc1)[C@@H](C)[N+](=O)[O-],x,x,x,x,-7%,x,x,x,x,
CCOC(=O)N/N=C/c1ccccc1-c1cc(OC)ccc1OC,x,x,x,x,-2%,x,x,x,x,
Clc1ccc(CN2CCN(N=Cc3ccncc3)CC2)cc1,x,3,x,x,x,x,x,x,x,
C[C@@H]1C(=O)N2N=Cc3cc4ccccc4cc3[C@H]2N2N=Cc3cc4ccccc4cc3[C@@H]12,x,-7,x,x,x,x,x,x,x,
CCOc1ccc(/C=C/[N+](=O)[O-])c2ccccc12,51%,37,3.4µM*,u,20µM*,6.7*,u,u,u,
CCC(=O)OCCNc1cc(Sc2nc3ccccc3s2)c2nonc2c1[N+](=O)[O-],u,-7,1.9µM*,-22%,8.9µM*,6.7*,3.2µM*,16µM*,u,
CCCOc1ccccc1/C=C1/C(=O)ON=C1C,5%,1,3µM*,4%,25µM*,13*,u,15%,20%,
CCOC(=O)c1c(C)oc2c1c(C(c1cccnc1)N1CCOCC1)c(O)c1ccccc12 (centres undefined),18%,-11,6.7µM*,-18%,u,16*,13µM*,u,u,
CC(=O)Nc1ccccc1O,11%,-4,-6%,-1%,2%,x,x,x,x,
CCOc1ccc(C(Nc2cccnc2)c2cc(Cl)c3cccnc3c2O)cc1 (centres undefined),-8%,-3,4.7µM*,-20%,u,7.1*,u,-21%,u,
CCc1ccc(C(=O)COC(=O)CNC(=O)Cc2ccccc2)cc1,2%,2,11%,12%,12%,x,x,x,x,
CC1(C)C(=O)N(CC(=O)Nc2ccc(OC(F)(F)F)cc2)c2ccccc21,-7%,0,x,-9%,12%,x,x,x,x,
Cc1sc2c(c1C)C(=O)NC(c1ccccc1F)N2 (centres undefined),-3%,-2,2.1µM*,-29%,32µM*,6.7*,u,9%,2%,
O=C(Nc1cccnc1)c1ccc2nc(-c3ccccc3)c(-c3ccccc3)nc2c1,0%,-2,-14%,-11%,3%,x,x,x,x,
Cc1ccc(N2C(=O)c3sc4nnc(C)c(=O)n4c3C2=O)cc1,-2%,0,-4%,0%,2%,x,x,x,x,
SMILES,GLS inhibitor,PI4K2A block,PLK1 PBD block,GCN5L2 inh,VDR inh,VDR inh confirm,VDR FP fluor,VDR bla,VDR cytotox,others
O=C(CCCOc1ccccc1)N1CCN(c2ccccc2)CC1,6%,-16,-7%,-5%,2%,x,x,x,x,
Nc1nc2n(n1)C(c1cccs1)CC(c1ccccc1)N2 (centres undefined),11%,-4,-7%,0%,8%,x,x,x,x,
CCCc1c(OCCCOc2ccc(OCC(=O)O)cc2)ccc(CC=O)c1O,x,x,x,u,35µM*,x,x,x,x,USP1-UAF1 confirm=59µM*
O=C(Nc1ccccn1)c1sc2cc([N+](=O)[O-])ccc2c1Cl,-10%,-3,2.7µM*,u,32µM*,3.4*,u,5%,-24%,
O=c1[nH]c(/C=C/c2cccc([N+](=O)[O-])c2)c([N+](=O)[O-])c(=O)[nH]1,13%,-12,-5%,-12%,28µM*,12*,7.1µM*,24%,u,
O=S(=O)(/N=S1/CC=CCN1S(=O)(=O)c1ccccc1)c1ccccc1 (centres undefined),9%,u,1.5µM*,-21%,3.5µM*,5.3*,u,-4%,22%,
C#CCN1CC(N(C)CCOC(=O)CC2C=CCC2)CS1(=O)=O (centres undefined),x,0,x,x,x,x,x,x,x,

# Compound activity deposited in PubChem by National Center for Advancing Translational Sciences (NCATS).
